Records with an inconclusive call do not appear. A number with no mark means an inactive call. The source made the active and inactive calls. Calls follow the shape of the full dose curve.
Experiment: Confirmatory qHTS to identify inhibitors of SARS-CoV-2 cell entry (AID 1645844); also: nearly all actives have a fitted effect of over 45% in size
Conditions: SARS-CoV-2 pseudotyped particle cell entry, luciferase; series mostly up to 57.2 µM; activity, negative = inhibition: at the top concentration
Outline: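 HEK293-ACE2 cells (Expi293F stably expressing human ACE2) were pretreated with compounds for 1 hr at 37C, then infected with MLV-based particles carrying Wuhan-Hu-1 spike (C-terminal 19-aa truncation). Luciferase luminescence read after 48 hr; normalized to spike PP (100%) and bald PP (0%).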
Potency is read from the fitted curve at half-maximal effect.

Compound	Potency
O=C1[C@@H]2[C@H]3CC[C@H](C3)[C@@H]2C(=O)N1C[C@@H]1CCCC[C@H]1CN1CCN(c2nsc3ccccc23)CC1	12.1 µM (active)
Cc1cncc(CN2CCC(=C3c4ccc(Cl)cc4CCc4cccnc43)CC2)c1	0.607 µM (active)
CCN1CCN(Cc2ccc(Nc3ncc(F)c(-c4cc(F)c5nc(C)n(C(C)C)c5c4)n3)nc2)CC1	5.41 µM (active)
CCCN1C[C@H](C)[C@@H](O)[C@](C)(O)[C@@H](CC)OC(=O)[C@H](C)[C@@H](O[C@H]2C[C@@](C)(OC)[C@@H](O)[C@H](C)O2)C(C)[C@@H](O[C@@H]2O[C@H](C)C[C@H](N(C)C)[C@H]2O)[C@](C)(O)C[C@H]1C (some centres undefined)	21.5 µM (active)
[2H]C([2H])([2H])C(O)([C@@H](C)/C=C/[C@@H](C)[C@H]1CC[C@H]2/C(=C/C=C3C[C@@H](O)C[C@H](O)C3)CCC[C@]12C)C([2H])([2H])[2H]	6.81 µM (active)
CC(CN1c2ccccc2Sc2cccnc21)N(C)C (centres undefined)	24.1 µM (active)

Experiment: Cytotoxicity counterscreen for inhibitors of SARS-CoV-2 cell entry (AID 1645845); also: nearly all actives have a fitted effect of over 50% in size; as to activity change, negative = cytotoxicity: % is scaled to controls: 0 for no effect and ±100 for the full control effect
Conditions: cell viability (SARS-CoV-2 entry assay cells); series mostly up to 57.1 µM; activity change, negative = cytotoxicity: at the top concentration
Outline: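 Expi293F/hACE2 cells seeded overnight; cpd pin-transferred in DMSO, 1 h preincubation, + media, 48 h 37 C 5% CO2; ATPLite 1step luminescence; normalized to cells and no cells.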

Compound	activity change, negative = cytotoxicity	outcome	Potency
CC(C)C[C@H]1C(=O)N2CCC[C@H]2[C@]2(O)O[C@](NC(=O)[C@@H]3C=C4c5cccc6[nH]c(Br)c(c56)CC4N(C)C3)(C(C)C)C(=O)N12 (some centres undefined)	-24.6%	–	–
CCCCCCCCCC(=O)OCCN1CCN(CCCN2c3ccccc3Sc3ccc(C(F)(F)F)cc32)CC1	–	inactive	–
CCC1OC(=O)[C@H](C)C(=O)[C@H](C)[C@@H](OC2O[C@H](C)C[C@H](N(C)C)[C@H]2O)[C@](C)(OC)C[C@@H](C)C(=O)[C@@H](C)[C@@H]2N(CCCCn3cnc(-c4cccnc4)c3)C(=O)O[C@]12C (some centres undefined)	–	inactive	–
CCCCCCCC(=O)N[C@H](CN1CCCC1)[C@H](O)c1ccc2c(c1)OCCO2	-18.6%	–	–
COc1c(-c2ccc3cc(NS(C)(=O)=O)ccc3c2)cc(-n2ccc(=O)[nH]c2=O)cc1C(C)(C)C	-21.3%	–	–
CC(CC(c1ccccc1)c1ccccc1)NC(C)(C)C (centres undefined)	–	inactive	–
COC(=O)N[C@H](C(=O)N1CCC[C@H]1c1ncc(-c2ccc(-c3ccc(-c4cnc([C@@H]5CCCN5C(=O)[C@@H](NC(=O)OC)C(C)C)[nH]4)cc3)cc2)[nH]1)C(C)C	–	–	39.8 µM (active)
OC[C@H]1NC[C@H](O)[C@@H](O)[C@@H]1O	–	inactive	–
CC[C@@H](C(=O)[C@@H](C)[C@@H](O)[C@H](C)CCc1ccc(C)c(O)c1C(=O)O)[C@H]1O[C@](CC)([C@H]2CC[C@](O)(CC)[C@H](C)O2)C[C@@H]1C	–	–	8.91 µM (active)
CCCCCCCCCC(=O)NO	-5.18%	–	–
CC(C)(C)NCC(O)COc1ccccc1C1CCCC1 (centres undefined)	-12.7%	–	–
C=Cc1c(C)c2cc3nc(cc4[nH]c(cc5nc(cc1[nH]2)C(C)=C5CCC(=O)O)c(CCC(=O)OC)c4C)[C@@]1(C)C3=CC=C(C(=O)OC)[C@@H]1C(=O)OC	–	inactive	–
O=C1[C@@H]2[C@H]3CC[C@H](C3)[C@@H]2C(=O)N1C[C@@H]1CCCC[C@H]1CN1CCN(c2nsc3ccccc23)CC1	3.02%	–	–
Cc1cncc(CN2CCC(=C3c4ccc(Cl)cc4CCc4cccnc43)CC2)c1	0.989%	–	–
C=CC[C@@H]1/C=C(\C)C[C@H](C)C[C@H](OC)[C@H]2O[C@@](O)(C(=O)C(=O)N3CCCC[C@H]3C(=O)O[C@H](/C(C)=C/[C@@H]3CC[C@@H](O)[C@H](OC)C3)[C@H](C)[C@@H](O)CC1=O)[C@H](C)C[C@@H]2OC	-16.4%	–	–
CCN1CCC(=C2c3ccccc3CCc3ccccc32)C1C (centres undefined)	–	inactive	–
COc1cc2c(cc1OC)[C@H]1C[C@@H](OC(=O)[C@@H](N)C(C)C)[C@H](CC(C)C)CN1CC2	–	inactive	–
CCN1CCN(Cc2ccc(Nc3ncc(F)c(-c4cc(F)c5nc(C)n(C(C)C)c5c4)n3)nc2)CC1	2.99%	–	–
Cc1cc(-n2c(=O)[nH]c(=O)n(C)c2=O)ccc1Oc1ccc(SC(F)(F)F)cc1	-3.52%	–	–

Compound	activity change, negative = cytotoxicity	outcome	Potency
Cc1ccc(C2(O)CCN(CCCC(=O)c3ccc(F)cc3)CC2)cc1	–	inactive	–
O=C(CCCN1CCC(C(=O)c2ccc(F)cc2)CC1)c1ccc(F)cc1	-0.0854%	–	–
CCOC(=O)Oc1c(OC)cc(C(=O)O[C@@H]2C[C@@H]3CN4CCc5c([nH]c6cc(OC)ccc56)[C@H]4C[C@@H]3[C@H](C(=O)OC)[C@H]2OC)cc1OC	-8.79%	–	–
CC(=O)c1ccc2c(c1)N(CCCN1CCN(CCO)CC1)c1ccccc1S2	1.83%	–	–
CC(=O)O[C@]1(C(C)=O)CC[C@H]2[C@@H]3C=C(C)C4=CC(=O)CC[C@@H]4[C@H]3CC[C@@]21C	-13.2%	–	–
CCCCCCC(COC(=O)c1cccnc1)(COC(=O)c1cccnc1)COC(=O)c1cccnc1	–	inactive	–
CC[C@@H](C)[C@H]1O[C@]2(CC[C@@H]1C)C[C@@H]1C[C@@H](C/C=C(\C)[C@@H](O[C@H]3C[C@H](OC)[C@@H](O[C@H]4C[C@H](OC)[C@@H](O)[C@H](C)O4)[C@H](C)O3)[C@@H](C)/C=C/C=C3\CO[C@@H]4[C@H](O)C(C)=C[C@@H](C(=O)O1)[C@]34O)O2	-7.05%	–	–
COc1cc2[nH]c(C)c(CCN3CCN(c4ccccc4)CC3)c2cc1OC	–	inactive	–
CNS(=O)(=O)CC1CCC(N(C)c2ncnc3[nH]ccc23)CC1 (centres undefined)	-22.7%	–	–
CCCCCCCCCC(=O)OCCN1CCN(CC/C=C2\c3ccccc3Sc3ccc(C(F)(F)F)cc32)CC1	4.89%	–	–
O=C(O)c1ccc2nc(-c3cc(Cl)cc(Cl)c3)oc2c1	–	inactive	–
CC[C@@H]1/C=C(\C)C[C@H](C)C[C@H](OC)[C@H]2O[C@@](O)(C(=O)C(=O)N3CCCC[C@H]3C(=O)O[C@H](/C(C)=C/[C@@H]3CC[C@H](Cl)[C@H](OC)C3)[C@H](C)[C@@H](O)CC1=O)[C@H](C)C[C@@H]2OC	-0.306%	–	–
CCCN1C[C@H](C)[C@@H](O)[C@](C)(O)[C@@H](CC)OC(=O)[C@H](C)[C@@H](O[C@H]2C[C@@](C)(OC)[C@@H](O)[C@H](C)O2)C(C)[C@@H](O[C@@H]2O[C@H](C)C[C@H](N(C)C)[C@H]2O)[C@](C)(O)C[C@H]1C (some centres undefined)	–	inactive	–
COC(=O)C1=C(C#N)NC(C)=C(C(=O)OC(C)C)C1c1cccc([N+](=O)[O-])c1 (centres undefined)	-11.7%	–	–
Cc1cnc(C(=O)N[C@H]2CCCCC/C=C\[C@H]3C[C@@]3(C(=O)NS(=O)(=O)C3CC3)NC(=O)[C@@H]3C[C@@H](Oc4nc5ccccc5c5ccccc45)CN3C2=O)cn1	–	inactive	–
OC(CCN1CCCCC1)(c1ccccc1)C1CCCC1 (centres undefined)	-10.2%	–	–
CO[C@H]1/C=C\O[C@@]2(C)Oc3c(C)c(O)c4c(O)c(c5c(c4c3C2=O)=NC2(CCN(CC(C)C)CC2)N=5)NC(=O)/C(C)=C\C=C/[C@H](C)[C@H](O)[C@@H](C)[C@@H](O)[C@@H](C)[C@H](OC(C)=O)[C@@H]1C	-7.93%	–	–
N#Cc1ccc2[nH]cc(CCCCN3CCN(c4ccc5oc(C(N)=O)cc5c4)CC3)c2c1	–	inactive	–
[2H]C([2H])([2H])C(O)([C@@H](C)/C=C/[C@@H](C)[C@H]1CC[C@H]2/C(=C/C=C3C[C@@H](O)C[C@H](O)C3)CCC[C@]12C)C([2H])([2H])[2H]	-12.9%	–	–
